The values below come from PubChem BioAssay AID2284102 (EPA ToxCast).

Records with an inconclusive call do not appear. The source made the active and inactive calls. How the source made its calls: active means hit-call score of the fitted dose curve at least 0.9, where 1 is the maximum; inconclusive means response in the unintended direction; inactive means score below 0.9.

The target of the assay is Tyrosine-protein kinase Lyn (Homo sapiens) (UniProt P07948). The assay can be described thus: ERF_FR_ENZ_hLYN: Eurofins (ERF) Enzymatic Radiometric [Km ATP] KinaseProfiler LeadHunter Assay for human LYN Tyrosine Kinase. The method, then: ERF_FR_ENZ_hLYN is a biochemical, single-readout assay that uses extracted gene-proteins in a cell-free assay. Measurements were taken 0.5 hour after chemical dosing in a 96-well plate. See LYN (B) Human TK Kinase Enzymatic HTRF Assay [Km ATP], Cerep.ERF_FR_ENZ_hLYN is an assay component calculated from the ERF_FR_ENZ_hLYN assay. It is designed to measure enzyme activity using a type of enzyme reporter as detected by fluorescence intensity with HTRF technology.Data from the assay component ERF_FR_ENZ_hLYN was analyzed at the assay endpoint, ERF_FR_ENZ_hLYN, in the positive analysis fitting direction relative to DMSO as the negative control and baseline of activity. Using a type of enzyme reporter, loss-of-signal activity can be used to understand changes in enzymatic activity as they relate to gene LYN. To generalize the intended target to other relatable targets, this assay endpoint is annotated to the kinase intended target family, where the subfamily is non-receptor tyrosine kinase.
Chain of Tyrosine-protein kinase Lyn (Homo sapiens) (P07948 whole entry, looked up): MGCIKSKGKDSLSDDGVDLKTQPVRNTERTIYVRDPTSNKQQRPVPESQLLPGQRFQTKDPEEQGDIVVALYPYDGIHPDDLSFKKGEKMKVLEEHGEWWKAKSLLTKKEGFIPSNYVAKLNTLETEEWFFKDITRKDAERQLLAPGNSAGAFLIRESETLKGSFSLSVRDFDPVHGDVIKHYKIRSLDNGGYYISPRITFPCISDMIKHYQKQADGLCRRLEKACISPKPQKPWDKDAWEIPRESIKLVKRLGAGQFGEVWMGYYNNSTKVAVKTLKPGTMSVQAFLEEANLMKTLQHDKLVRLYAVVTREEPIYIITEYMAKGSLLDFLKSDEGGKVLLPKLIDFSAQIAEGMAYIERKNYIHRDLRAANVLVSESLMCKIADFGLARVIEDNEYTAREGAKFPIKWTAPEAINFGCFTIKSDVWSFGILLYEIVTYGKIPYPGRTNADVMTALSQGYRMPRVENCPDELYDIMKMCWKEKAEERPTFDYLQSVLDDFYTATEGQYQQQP
Lyn (h) is incubated with 50 mM Tris pH 7.5, 0.1 mM EGTA, 0.1 mM Na3VO4, 0.1% […], 0.1 mg/mL poly(Glu, Tyr) 4:1, 10 mM MgAcetate and [gamma-33P]-ATP (specific activity and concentration as required). The reaction is initiated by the addition of the Mg/ATP mix. After incubation for 40 minutes at room temperature, the reaction is stopped by the addition of phosphoric acid to a concentration of 0.5%. An aliquot of the reaction is then spotted onto a filter and washed four times for 4 minutes in 0.425% phosphoric acid and once in methanol prior to drying and scintillation counting.Compound should be supplied in 100% DMSO.We require a stock solution at a concentration of at least 50x higher than the Final Assay Concentration of your cpd. A 10mM stock is also acceptable.When ordering fewer than 60 kinase assays, we need 120uL of 50x concentrated stock. For more than 60 assays, we need 420 uL of 50xcc stock. Please apply the conversion if you provide 10mM stock solution or compounds in powder form (pre-weighed is required) From 50 cpds supplied as solids, the TAT will be extended.
Consider `COc1cc(CCC(=O)CC(=O)CCc2ccc(O)c(OC)c2)ccc1O`, for which the AC50 was 2360 nM (active).

Consider `O=C(/C=C/c1ccc(O)cc1)CC(=O)/C=C/c1ccc(O)cc1`, for which the AC50 was 2600 nM (active).

`COc1cc(/C=C/C(=O)CC(=O)/C=C/c2ccc(O)c(OC)c2)ccc1O`: the AC50 was 24.6 nM (active).
